We go through 35 compounds from PubChem BioAssay (NCATS).

Results filed as inconclusive are left out. A call without a number means that no potency is given here. The source made the active and inactive calls. Calls come from the whole dose curve; as a rule, active = well fitted inhibition curve with a large enough effect; inconclusive = small, poorly fitted or top-dose-only effect; inactive = flat fitted curve, though single readings scatter. Peptide text beside a SMILES is read from it.
Potency is the fitted concentration of half-maximal effect.

One assay concerns SC27B. As to the kind of experiment: qHTS profiling for inhibitors of Plasmodium falciparum proliferation (AID 504749). Note: nearly all actives have a fitted effect of over 60% in size. Particulars: P. falciparum in erythrocytes, SYBR Green DNA, 72 h; series mostly up to 28.7 µM. The gist of the method: (§1)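 Parasite proliferation within erythrocytes, 72 h exposure. Endpoint: SYBR Green I fluorescence after overnight lysis at room temperature. Controls: 0.29 uM artemisinin, DMSO.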
A general note: In qHTS, concentration-response curves come from the screen itself.
Take `O=C(O)CN(CCN(CC(=O)O)CC(=O)O)CC(=O)O`: the Potency result is “inactive”.
For `Cc1cn([C@H]2C[C@H](O)[C@@H](CO)O2)c(=O)[nH]c1=O`, the Potency result is “inactive”.
Same read-out and setting: to `COC(F)(F)C(Cl)Cl` belongs “inactive”; to `CC(C)=O`, “inactive”; to `CCN(CC)Cc1cc(Nc2ccnc3cc(Cl)ccc23)ccc1O`, 0.0708 µM (active).
As for `CCCCCCCCCCCCCCCC(=O)OCC(COC(=O)CCCCCCCCCCCCCCC)OC(=O)CCCCCCCCCCCCCCC`, the Potency result is “inactive”.
For `Cc1ccccc1`, the Potency result was “inactive”.
Regarding `Cc1cc(C(=O)NNCc2ccccc2)no1`, the Potency result was “inactive”.
On to `C[C@H]1C[C@H]2[C@@H]3CCC4=CC(=O)C=C[C@]4(C)[C@@]3(F)[C@@H](O)C[C@]2(C)[C@@]1(O)C(=O)CO`, for which the Potency result is “inactive”.
Take `CC(NNC(=O)c1ccccc1)c1ccccc1` (configuration not stated): the Potency entry is “inactive”.
Still for that read-out and setting: to `CCOC(C)=O` belongs “inactive”; to `COC(=O)C1=C(C#N)NC(C)=C(C(=O)OC(C)C)C1c1cccc([N+](=O)[O-])c1` (configuration not stated), 8.91 µM (active).
Turning to `O=S(=O)(O)c1ccc2c(N=Nc3ccc(S(=O)(=O)O)c4ccccc34)c(O)c(S(=O)(=O)O)cc2c1`, the Potency result was “inactive”.
Consider `CCCC(=O)O[C@]1(C(=O)CCl)[C@H](C)C[C@@H]2[C@H]3CCC4=CC(=O)C=C[C@]4(C)[C@@]3(F)C(=O)C[C@@]21C`, for which the Potency is 2.82 µM (active).
In the case of `COC(=O)CCC(=O)CN`, the Potency entry is “inactive”.
For `CC[N+](C)(C)Cc1ccccc1Br`, the Potency entry was “inactive”.
In the case of `CC1=C(/C=C/C(C)=C/C=C/C(C)=C/C=C/C=C(C)/C=C/C=C(C)/C=C/C2=C(C)C(=O)CCC2(C)C)C(C)(C)CCC1=O`, the Potency result is “inactive”.
For the compound `C[C@@H]1CCC2[C@@H](C)[C@@H](O)O[C@@H]3O[C@@]4(C)CC[C@@H]1[C@@]23OO4` (some centres not stated), the Potency was 0.002 µM (active).
With `CC1(C)S[C@@H]2[C@H](NC(=O)[C@@H](NC(=O)N3CCNC3=O)c3ccccc3)C(=O)N2[C@H]1C(=O)O`, the Potency result was “inactive”.
For `CCOC(=O)C1=C(C)NC(C)=C(C(=O)OCC)C1c1ccccc1C=CC(=O)OC(C)(C)C`, the Potency was 11.2 µM (active).
`CC(=O)N[C@@H](CC(=O)O)C(=O)N[C@@H](CCC(=O)O)C(=O)O` (Ac-Asp-Glu-OH): the Potency entry is “inactive”.
Turning to `C[C@]12O[C@H](C[C@]1(O)CO)n1c3ccccc3c3c4c(c5c6ccccc6n2c5c31)CNC4=O`, the Potency was 0.316 µM (active).
On to `CCNC(=O)[C@@H]1CCCN1C(=O)[C@H](CCCN=C(N)N)NC(=O)[C@H](CC(C)C)NC(=O)[C@@H](Cc1c[nH]c2ccccc12)NC(=O)[C@H](Cc1ccc(O)cc1)NC(=O)[C@H](CO)NC(=O)[C@H](Cc1c[nH]c2ccccc12)NC(=O)[C@H](Cc1cnc[nH]1)NC(=O)[C@@H]1CCC(=O)N1`, for which the Potency was 6.31 µM (active).
As to `Cc1ccccc1OCC(O)CNCCOc1ccc(C(N)=O)cc1` (configuration not stated), the Potency result was “inactive”.
With `Cc1c(C)c2c(c(C)c1O)CC[C@@](C)(CCC[C@@H](C)CCC[C@@H](C)CCCC(C)C)O2`, the Potency result is “inactive”.
`CCCCCCC(O)C/C=C/CCCCCCCC(=O)O` (configuration not stated): the Potency result was “inactive”.
On the same count and under the same terms, to `Oc1cc(O)c2c(c1)OC(c1ccc(O)c(O)c1)C(O)C2` (configuration not stated) belongs “inactive”; to `CCCC(=O)Nc1ncnc2c1ncn2C1OC2COP(=O)(O)OC2C1OC(=O)CCC` (configuration not stated), “inactive”.
Same read-out and setting: under `NC(=O)c1ncn(C2OC(CO)C(O)C2O)n1` (configuration not stated) stands “inactive”; under `Nc1ncnc2c1ncn2[C@@H]1O[C@H](COP(=O)(O)OP(=O)(O)OP(=O)(O)O)[C@@H](O)[C@H]1O`, “inactive”; under `CC(Cc1ccc(O)c(O)c1)C(C)Cc1ccc(O)c(O)c1` (configuration not stated), “inactive”.
Consider `CC[C@@]1(O)C(=O)OCc2c1cc1n(c2=O)Cc2cc3c([N+](=O)[O-])cccc3nc2-1`, for which the Potency is 5.62 µM (active).

For the next assay, the system named is TAB109. The assay is described as above. As to conditions: P. falciparum in erythrocytes, SYBR Green DNA, 72 h; series mostly up to 28.7 µM. A digest of the protocol:
as §1
Take `O=C(O)CN(CCN(CC(=O)O)CC(=O)O)CC(=O)O`: the Potency entry was “inactive”.
`Cc1cn([C@H]2C[C@H](O)[C@@H](CO)O2)c(=O)[nH]c1=O`: the Potency entry is “inactive”.
Regarding `COC(F)(F)C(Cl)Cl`, the Potency entry is “inactive”.
Take `CC(C)=O`: the Potency result is “inactive”.
As to `CCN(CC)Cc1cc(Nc2ccnc3cc(Cl)ccc23)ccc1O`, the Potency is 0.0501 µM (active).
As to `Cc1ccccc1`, the Potency result is “inactive”.
Regarding `Cc1cc(C(=O)NNCc2ccccc2)no1`, the Potency entry was “inactive”.
As to `C[C@H]1C[C@H]2[C@@H]3CCC4=CC(=O)C=C[C@]4(C)[C@@]3(F)[C@@H](O)C[C@]2(C)[C@@]1(O)C(=O)CO`, the Potency result was “inactive”.
As to `CC(NNC(=O)c1ccccc1)c1ccccc1` (configuration not stated), the Potency entry was “inactive”.
`CCOC(C)=O`: the Potency entry is “inactive”.
As to `COC(=O)C1=C(C#N)NC(C)=C(C(=O)OC(C)C)C1c1cccc([N+](=O)[O-])c1` (configuration not stated), the Potency was 8.91 µM (active).
Turning to `O=S(=O)(O)c1ccc2c(N=Nc3ccc(S(=O)(=O)O)c4ccccc34)c(O)c(S(=O)(=O)O)cc2c1`, the Potency entry was “inactive”.
On to `CCCC(=O)O[C@]1(C(=O)CCl)[C@H](C)C[C@@H]2[C@H]3CCC4=CC(=O)C=C[C@]4(C)[C@@]3(F)C(=O)C[C@@]21C`, for which the Potency was 3.16 µM (active).
The same measure, in the same setting: under `COC(=O)CCC(=O)CN` stands “inactive”; under `CC[N+](C)(C)Cc1ccccc1Br`, “inactive”.
Regarding `CC1=C(/C=C/C(C)=C/C=C/C(C)=C/C=C/C=C(C)/C=C/C=C(C)/C=C/C2=C(C)C(=O)CCC2(C)C)C(C)(C)CCC1=O`, the Potency result is “inactive”.
With `C[C@@H]1CCC2[C@@H](C)[C@@H](O)O[C@@H]3O[C@@]4(C)CC[C@@H]1[C@@]23OO4` (some centres not stated), the Potency was 0.001 µM (active).
Regarding `CC1(C)S[C@@H]2[C@H](NC(=O)[C@@H](NC(=O)N3CCNC3=O)c3ccccc3)C(=O)N2[C@H]1C(=O)O`, the Potency result was “inactive”.
For the compound `CC(=O)N[C@@H](CC(=O)O)C(=O)N[C@@H](CCC(=O)O)C(=O)O` (Ac-Asp-Glu-OH), the Potency entry was “inactive”.
Still for that read-out and setting: to `C[C@]12O[C@H](C[C@]1(O)CO)n1c3ccccc3c3c4c(c5c6ccccc6n2c5c31)CNC4=O` belongs 0.355 µM (active); to `CCOc1ccc(N=Nc2ccc(N)cc2N)cc1`, “inactive”; to `CCNC(=O)[C@@H]1CCCN1C(=O)[C@H](CCCN=C(N)N)NC(=O)[C@H](CC(C)C)NC(=O)[C@@H](Cc1c[nH]c2ccccc12)NC(=O)[C@H](Cc1ccc(O)cc1)NC(=O)[C@H](CO)NC(=O)[C@H](Cc1c[nH]c2ccccc12)NC(=O)[C@H](Cc1cnc[nH]1)NC(=O)[C@@H]1CCC(=O)N1`, 4.47 µM (active).
With `Cc1ccccc1OCC(O)CNCCOc1ccc(C(N)=O)cc1` (configuration not stated), the Potency result was “inactive”.
For `CCCCCCOc1ccc(C(=N)N(CCCC)CCCC)c2ccccc12`, the Potency is 7.94 µM (active).
In the case of `Oc1cc(O)c2c(c1)OC(c1ccc(O)c(O)c1)C(O)C2` (configuration not stated), the Potency entry is “inactive”.
With `CCCC(=O)Nc1ncnc2c1ncn2C1OC2COP(=O)(O)OC2C1OC(=O)CCC` (configuration not stated), the Potency result was “inactive”.
As to `NC(=O)c1ncn(C2OC(CO)C(O)C2O)n1` (configuration not stated), the Potency entry is “inactive”.
As to `Nc1ncnc2c1ncn2[C@@H]1O[C@H](COP(=O)(O)OP(=O)(O)OP(=O)(O)O)[C@@H](O)[C@H]1O`, the Potency result is “inactive”.
On to `Clc1cc(Cl)c(OCC#CI)cc1Cl`, for which the Potency is 11.2 µM (active).
Regarding `CC[C@@]1(O)C(=O)OCc2c1cc1n(c2=O)Cc2cc3c([N+](=O)[O-])cccc3nc2-1`, the Potency is 3.98 µM (active).
